Experimental data published in PubChem BioAssay AID615 (Sanford-Burnham Center for Chemical Genomics, 2007).
The campaign covered roughly 21,000 compounds. Fewer than 10 were called active.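 The calls were made as follows: active = inhibition above 50% at the 20 µM single-dose screen; inactive = the rest.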 Only a sample is shown.

The molecules below were run against Alkaline phosphatase, tissue-nonspecific isozyme (Homo sapiens) (UniProt P05186) (assay: blockers of alkaline phosphatase TNAP catalysis – biochemical, colorimetric, p-nitrophenol readout, primary screen (AID 615;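 also: 0% = DMSO only wells and 100% = 1 mM levamisole wells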)). Conditions: purified TNAP, pNPP hydrolysis, absorbance 405 nm; at 20 µM; hits give high values.
Sequence of Alkaline phosphatase, tissue-nonspecific isozyme (Homo sapiens) (P05186 whole entry, looked up): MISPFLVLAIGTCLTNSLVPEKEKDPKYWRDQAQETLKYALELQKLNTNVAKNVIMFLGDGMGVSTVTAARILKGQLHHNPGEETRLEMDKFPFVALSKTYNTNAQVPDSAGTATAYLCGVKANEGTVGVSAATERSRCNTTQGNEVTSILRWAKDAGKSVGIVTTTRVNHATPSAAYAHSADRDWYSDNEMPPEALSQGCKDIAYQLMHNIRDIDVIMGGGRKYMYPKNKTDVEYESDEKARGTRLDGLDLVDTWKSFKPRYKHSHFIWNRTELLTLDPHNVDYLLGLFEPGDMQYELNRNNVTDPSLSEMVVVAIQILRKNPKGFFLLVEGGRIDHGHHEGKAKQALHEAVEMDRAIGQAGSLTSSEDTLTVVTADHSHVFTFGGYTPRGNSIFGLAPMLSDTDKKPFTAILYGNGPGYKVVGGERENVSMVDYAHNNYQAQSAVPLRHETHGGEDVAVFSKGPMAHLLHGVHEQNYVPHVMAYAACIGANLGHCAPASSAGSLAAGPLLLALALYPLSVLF

inhibition, inactive:
CC(C)C[C@H](NC(=O)NCCc1ccc(Cl)cc1)C(=O)O 2.2%, Cc1cc(C)c2nc(SCCC#N)nc(C)c2c1 -0.5%, CCCCn1nnnc1NCc1cc(OC)c(OC)c(OC)c1 -0.6%, C=CCn1c(COc2ccccc2)nnc1SCC(=O)NCC(=O)OCC -6.9%, CC(=O)Cc1nsc(NC(=O)c2ccc(COc3ccc(C)cc3)o2)n1 1.5%, Cc1cc(NC(=O)c2cnn3cccnc23)n(-c2ccccc2)n1 3.9%, Cc1ccc(S(=O)(=O)N2CCC(C(=O)N[C@@H](C)C(=O)NCCc3ccccc3)CC2)cc1 -7.1%, CCC(CC)C(=O)Nc1cc(C(=O)OC)cc(C(=O)OC)c1 4.4%, CC(=O)N1CCN(CCN=CC2=C(O)CC(C)(C)CC2=O)CC1 5.5%, Cc1ccc2c(C(=O)CN3CCCC3)c(C)[nH]c2c1 -14.5%, O=C(O)CN(Cc1ccco1)S(=O)(=O)c1ccc(F)cc1 0.4%, COc1ccc(NC2CC(=O)N(C)C2=O)cc1 (stereo unspecified) 3.1%, Cc1occc1C(=O)Nc1cccc(Cn2cccn2)c1 -2.4%, CC(=O)OCc1cc(=O)n(C)c(=O)n1C 1.6%, Nc1nnnn1/N=C/c1cccs1 0%, CC(C)c1nc(-c2ccccn2)no1 2.2%, CSCCC(NC(=O)c1ccc(=O)n(C)n1)c1nc2ccccc2[nH]1 (stereo unspecified) -0.4%, CCc1ccccc1N(CC(=O)N1CCN(c2ccccc2F)CC1)S(C)(=O)=O 3.4%, Cc1cccc(N(CC(O)CN(C)C)S(=O)(=O)c2ccccc2)c1 (stereo unspecified) 6%, CC(=O)Nc1nc(C)c(Cc2ccccc2)c(=O)[nH]1 0%, CC(C)C(c1nnnn1C1CCCC1)N1CCN(c2ccccc2F)CC1 (stereo unspecified) 4.1%, O=C(NC(c1ccccc1)c1ccccc1)N1CCN(CCO)CC1 5.5%, c1ccc(-n2ncc(-c3nn[nH]n3)n2)cc1 1.2%, COc1ccc(C2/C(=C(/O)c3ccc(OC(C)C)cc3)C(=O)C(=O)N2CCCN2CCOCC2)cc1 (stereo unspecified) 2.6%, CCCOc1ccc(CN(CCO)CCO)cc1C(=O)OC 8.5%, CCC(=O)Nc1cccc(NC(=O)CSc2nnnn2C2CCCC2)c1 4.5%, CCOC(=O)N1CCN(Cc2oc(CO)cc(=O)c2O)CC1 4.3%, Cc1ccc(-n2c(Cc3cccs3)nnc2SCC(=O)OC(C)C)cc1 -1%, CCc1nnc(NC(=O)CSc2nnc(-c3ccncc3)n2Cc2ccccc2)s1 5.3%, Cn1c(=O)c2c(nc(Br)n2CCSc2nc3ccccc3o2)n(C)c1=O 0%, COc1ccc(CCNS(=O)(=O)c2ccc(F)cc2)cc1OC 3.6%, Nc1nonc1-c1nc2ccccc2n1Cc1ccc(F)cc1 -0.2%, COCCCn1c2nc3ccccc3nc2c2c(=O)n(Cc3ccc(Cl)cc3)c(C)nc21 7.2%, CN1CCN(C(=O)C2C3C=CC(C3)C2C(=O)O)CC1 (stereo unspecified) 3.6%, CCCCC(=O)N1CC2(C)CN(C(=O)CCCC)CC(C)(C1)C2=O -3.1%, O=C(CSc1nnc(-c2cccs2)n1Cc1ccco1)c1ccc2c(c1)OCO2 1.9%, COc1ccc(/C(O)=C2/C(=O)C(=O)N(CCCN(C)C)C2c2ccccc2)cc1OC (stereo unspecified) 2.9%, CCCCC(=O)Nc1ccc2c(c1)OCCO2 -5.8%, CC(=O)C1=C(O)C(=O)N(c2ccc(S(N)(=O)=O)cc2)C1c1ccccc1F (stereo unspecified) 0.8%, CCOC(=O)c1c(-n2cnnn2)sc(C)c1C 3.1%, Cn1c2c(c(=O)n(C)c1=O)CN(Cc1ccco1)CN2 -1.5%, Cc1ccc(NC(=O)N2CCC(C(=O)NCc3ccc(F)cc3)CC2)cc1 6.4%, Cc1ccccc1C(=O)Nc1cccc(-c2nnc(SCC(=O)O)n2C)c1 1.1%, Cc1ccc2[nH]c3c(c2c1)CN(C(=O)CN1CCN(c2ccccc2)CC1)CC3 2.7%, CC(=O)N(CN1C(=O)C2CC=CCC2C1=O)c1cccc(Cl)c1 (stereo unspecified) 7.2%, COc1ccc(C2/C(=C(/O)c3ccccc3)C(=O)C(=O)N2c2ncccn2)cc1OC (stereo unspecified) -1.7%, COc1ccc(C(CNC(=O)c2cccnc2SC)N2CCOCC2)cc1 (stereo unspecified) -2%, CCCCNc1nc2c(c(=O)[nH]c(=O)n2C)n1CCOc1ccccc1 4.2%, CC(=O)c1cc(-c2ccccc2)[nH]c1N1CCCC1 0.8%, O=C(C1CCCO1)N1CCC(c2nc3ccccc3[nH]2)CC1 (stereo unspecified) 5.7%, O=C1Nc2ccccc2C12Nc1ccccc1S2 (stereo unspecified) 2%, Cc1ccc(-c2c3c(=O)n(C)c(=O)n(C)c3cn2-c2ccccc2O)cc1 1.8%, Cc1ccccc1-n1c(SCC(=O)NCc2cccs2)nnc1-c1ccncc1 -7.5%, CCc1nnc(NC(=O)c2c(O)c3c([nH]c2=O)CCCC3)s1 6.2%, COc1ccccc1CNC(=O)C1CCN(S(C)(=O)=O)CC1 7.2%, COc1ccc(NC(=O)c2c(C)oc3c2CCCC3)cc1 5.5%, Cc1nc2nc(CSc3nc4ccccc4s3)cc(=O)n2[nH]1 1.3%, CCOC(=O)C1CCCCN1Cc1ccc(OC)c(OC)c1OC (stereo unspecified) 6.8%, CS(=O)(=O)N(CC(=O)N1CCN(Cc2ccc3c(c2)OCO3)CC1)c1ccc2c(c1)OCO2 -15%, Cc1cc(C(=O)COC(=O)c2cccs2)c(C)n1-c1c(C)n(C)n(-c2ccccc2)c1=O 4.7%, CCCOP(=O)(c1ccc(N(C)C)cc1)C(O)c1cc(OC)c(OC)c(OC)c1 (stereo unspecified) 12.9%, COc1ccc(CCNC(=O)CSc2nnc(-c3cccc(F)c3)o2)cc1OC -1.5%, COc1ccc(CCN(C)CCN2C(=O)c3ccccc3C2=O)cc1OC -0.3%, Cc1ccc(C(=O)NC2CCN(C(=O)N3CCOCC3)CC2)cc1 7%, COc1ccc(N2CCN(C(c3cc4ccc(C)cc4[nH]c3=O)c3nnnn3C3CCCC3)CC2)cc1 (stereo unspecified) 14.6%, CCOC(=O)c1c(NC(=O)c2ccc(Br)o2)sc2c1CCCC2 1%, Cc1cc(=O)[nH]c(SCC(N)=O)c1C#N -1.7%, O=C(c1ccc2c(c1)C(=O)N(c1ccc(Cl)cc1)C2=O)N1CCN(c2ccccn2)CC1 5.1%, CCOc1ccc2nc(NC(=O)CSc3nc4c(c(=O)n(C)c(=O)n4C)n3CC)sc2c1 4.9%, CN(C)CCNC(=O)C(C(=O)c1ccccc1)n1ccccc1=O (stereo unspecified) 1.2%, CCc1c(C)sc(NC(=O)OC)c1C(=O)N1CCOCC1 4.1%, O=C(O)CN1C(=O)CC(Cc2ccccc2)C1=O (stereo unspecified) 4.8%, CCNC(=O)N1CCNC(=O)C1CC(=O)Nc1ccc(C(=O)OCC)cc1 (stereo unspecified) 4.4%, CCOC(=O)c1[nH]c2ccccc2c1N=C(C)N(CC)CC -0.8%, Cc1nn(Cc2ccccc2)c(Cl)c1C(=O)OC1CCOC1=O (stereo unspecified) 3.6%, CCC1C(C#N)=C(SC)NC2=C1C(=O)CC(C)(C)C2 (stereo unspecified) -2.9%, COc1ccc(CC(=O)n2nc(-c3cccnc3)nc2N)cc1 6.9%, Cc1cccc(OCc2nnc(SCC(=O)N3CCN(C(=O)c4ccco4)CC3)n2C)c1C 0.2%, c1csc(CN2CCN(Cc3cccs3)C2c2cccs2)c1 5.5%, CCN1C(=O)/C(=C\N2CCN(c3cccc(Cl)c3)CC2)SC1=S 6.1%, COC(=O)[C@H](CCSC)NC(=O)Nc1ccc(OC)cc1 4.9%, C#CCN1CC(C)/C(=N/O)CC1C (stereo unspecified) 2.4%, CC(C)OC(=O)C(C#N)c1nc2ccccc2nc1N1CCN(Cc2ccc3c(c2)OCO3)CC1 (stereo unspecified) 0%, O=C(Nc1ncccn1)c1cccs1 3.3%, CCCCCN(C(=O)NC(=O)Nc1ccccc1C)S(C)(=O)=O 0.7%, Cc1ccc(C(=O)Nc2nnc(-c3ccncc3)s2)o1 -1.1%, O=C(c1cccs1)N1CCCC(c2nc(-c3ccc(F)cc3)no2)C1 (stereo unspecified) 2.9%, CCCc1cc(=O)oc2c(C)c(O)c(CN3CCCCC3)cc12 0.2%, COc1ccc2c3c(c(=O)oc2c1OCC(=O)C(C)(C)C)CCCC3 3.6%, CCOC(=O)CSc1nnc(CNc2nc(-c3ccccc3)cs2)n1C 5.4%, CCc1cc2c(=O)c(-c3ccon3)c(N)oc2cc1OC 5.4%, Cc1ccnc(SCCn2c(Br)nc3c2c(=O)[nH]c(=O)n3C)n1 3%, O=C(Nc1cnn(Cc2ccc(Cl)cc2)c1)C1CCCC1 9.7%, COc1cc(OC)cc(C(=O)NCCSCc2ccco2)c1 5.2%, CC1(N2CCOCC2)CC2(O)C(=[N+]1[O-])CCc1nonc12 (stereo unspecified) 9.3%, CC1CN(C2CCN(C(=O)COc3ccccc3)CC2)CC(C)O1 (stereo unspecified) -2.1%, CC(C)c1nnc(NC(=O)C2CCCN2S(=O)(=O)c2ccc(Cl)cc2)s1 (stereo unspecified) 3.8%, O=C(CSc1nnc(Cc2ccccc2)n1-c1ccccc1)N1CCOCC1 0.4%, Cc1cccc(NC(=O)CSc2nnc(CCCCCNC(=O)OC(C)(C)C)o2)c1C -8.7%, COC(=O)c1ccc(NC(=O)CSc2nnc(-c3ccncc3)n2C)cc1 1.1%, O=C(O)C1CCCN1S(=O)(=O)c1ccc2c(c1)CCC2 (stereo unspecified) 0.7%
